Assay results from PubChem BioAssay (NCATS).
Results filed as inconclusive are left out. Values without a mark were called inactive. The list shows a part of the results. Calls of active or inactive are those of the source. Calls come from the whole dose curve; as a rule, active = well fitted curve in the direction sought with a large enough effect; inconclusive = small, poorly fitted or top-dose-only effect, or another doubt; inactive = no such curve, though single readings can be large; an effect the other way counts as inactive or inconclusive.

Legend:
[1] = biological target: Tyrosyl-DNA phosphodiesterase 1 (Homo sapiens) (UniProt Q9NUW8); experiment: Confirmation Assay for Inhibitors of Tyrosyl-DNA Phosphodiesterase (TDP1) (AID 489007); conditions: recombinant human TDP1 enzymatic activity, dose-response; note: nearly all actives have a fitted effect of over 40% in size
Chain of Tyrosyl-DNA phosphodiesterase 1 (Homo sapiens) (Q9NUW8 whole entry, looked up): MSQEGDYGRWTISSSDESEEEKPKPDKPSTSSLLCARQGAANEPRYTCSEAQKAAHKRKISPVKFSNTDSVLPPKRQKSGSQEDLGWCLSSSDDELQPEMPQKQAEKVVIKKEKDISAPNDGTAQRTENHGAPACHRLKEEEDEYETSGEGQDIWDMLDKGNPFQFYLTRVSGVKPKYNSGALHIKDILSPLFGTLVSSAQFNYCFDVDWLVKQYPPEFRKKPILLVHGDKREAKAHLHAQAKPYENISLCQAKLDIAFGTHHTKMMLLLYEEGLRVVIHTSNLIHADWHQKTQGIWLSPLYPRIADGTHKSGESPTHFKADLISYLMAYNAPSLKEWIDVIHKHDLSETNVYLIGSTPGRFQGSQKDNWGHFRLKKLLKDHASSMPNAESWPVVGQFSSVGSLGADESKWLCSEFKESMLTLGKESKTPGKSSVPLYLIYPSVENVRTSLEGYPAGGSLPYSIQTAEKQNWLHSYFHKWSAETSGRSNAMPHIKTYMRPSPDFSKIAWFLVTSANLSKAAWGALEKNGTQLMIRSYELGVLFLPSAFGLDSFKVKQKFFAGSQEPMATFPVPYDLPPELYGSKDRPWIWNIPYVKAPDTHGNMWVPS
Method in brief: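 AlphaScreen read-out: streptavidin donor and anti-FITC acceptor beads (10 ug/ml) bind intact substrate, so Tdp1 removal of tyrosine-FITC lowers signal. Enzyme 1 nM, substrate 15 nM, 5 min reaction at room temperature after 15 min compound preincubation.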

[2] = biological target: DNA polymerase eta (Homo sapiens) (UniProt Q9Y253); experiment: qHTS for Inhibitors of Polymerase Eta: Confirmatory Assay for Cherry-picked Compounds (AID 720502); conditions: Pol eta primer extension, TAMRA/BHQ fluorescence, 10 min
Chain of DNA polymerase eta (Homo sapiens) (Q9Y253 whole entry, looked up): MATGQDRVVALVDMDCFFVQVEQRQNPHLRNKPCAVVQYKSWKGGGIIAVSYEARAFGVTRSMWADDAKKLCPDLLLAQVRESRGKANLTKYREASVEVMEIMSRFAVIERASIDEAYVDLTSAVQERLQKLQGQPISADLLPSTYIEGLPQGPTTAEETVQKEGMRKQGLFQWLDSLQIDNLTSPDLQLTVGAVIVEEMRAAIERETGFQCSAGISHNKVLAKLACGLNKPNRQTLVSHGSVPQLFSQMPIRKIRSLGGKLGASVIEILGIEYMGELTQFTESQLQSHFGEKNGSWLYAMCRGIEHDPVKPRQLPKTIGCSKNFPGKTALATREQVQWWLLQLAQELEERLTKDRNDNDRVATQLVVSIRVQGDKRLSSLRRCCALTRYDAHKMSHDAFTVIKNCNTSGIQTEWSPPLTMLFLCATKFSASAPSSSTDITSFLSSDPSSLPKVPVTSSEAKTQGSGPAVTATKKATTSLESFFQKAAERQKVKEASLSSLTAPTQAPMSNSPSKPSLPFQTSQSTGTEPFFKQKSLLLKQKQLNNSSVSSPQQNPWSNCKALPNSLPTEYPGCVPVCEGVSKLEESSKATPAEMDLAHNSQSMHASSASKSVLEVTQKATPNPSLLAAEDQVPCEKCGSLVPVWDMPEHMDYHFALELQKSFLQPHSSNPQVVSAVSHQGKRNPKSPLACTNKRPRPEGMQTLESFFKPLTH
Method in brief: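 The reaction starts with 50 nM final labeled DNA substrate added to Pol eta (10 nM) that had sat with compound for 15 min. TAMRA emission at 598 nm is read at 0 and 10 min.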
Potency is the fitted concentration of half-maximal effect.

Row | SMILES | Potency [1] | Potency [2]
1 | O=C(O)c1ccc(Nc2nc(-c3cc4ccccc4oc3=O)cs2)cc1O | 63.1 µM (active) | –
2 | COc1cccc(/C=N/Nc2ccc(S(=O)(=O)Nc3ccccc3C(=O)O)cc2[N+](=O)[O-])c1O | – | 67.5 µM (active)
